Shown are actives, neighbours in structure and some others; about 3.8% of the full set was active somewhere.
Hsp70 activator = transcriptional activators of Hsp70 | HeLa Hsp70 promoter luciferase reporter, luminescence; scaled: vehicle 0, proteasome-inhibitor control 100% | AID 1203 | hit rate 0.04% among 200,000 | activation, % at 10 µM;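 active = activation above the mean across all tested compounds plus 3 SD, cutoff set per campaign, cut at about 5.5% in these data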;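 also: 100% = MG132 at 30 µM as the positive control and 0% = DMSO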
HSP90 inh = blocks HSP90-mediated luciferase refolding in reticulocyte lysate; Rabbit reticulocyte lysate, luciferase refolding luminescence, 3 h; inhibition, % at 5.6 µM; hit rate 0.91% among 290,000; AID 1789;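 active = inhibition above the screen-wide mean plus 3 SD, computed separately per campaign, cut at about 16% in these data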;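 also: 0% = DMSO wells and 100% = 60 µM geldanamycin wells; inhibitors lower the luminescence because luciferase stays unfolded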
p-CIP stab down = compounds decreasing mouse p/CIP protein stability | hit rate 0.01% among 290,000 | Q05BA5 | AID 1984 | F442A p/CIP-EGFP cells, EGFP fluorescence, 16 h | decrease of EGFP signal, % at 10 µM;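 active = EGFP signal decrease of at least 30% at 10 µM or well 3 SD below plate mean, unless failing retest; inactive = the rest, including hits failing retest or dose response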
HSF1 activator = increases HSF-1 driven luciferase reporter signal; activation, % at 9 µM; NIH3T3-HGL HSF-1 luciferase reporter, MG132, 8 h; 100% = twice DMSO control signal; hit rate 1.7% among 300,000; AID 504408;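 active = mean replicate activation of at least 50% with a set share of replicates each reaching 50%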;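 also: 0% = median of the neutral control wells and 100% = twice that signal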
NALP1 yeast inh = blocks the NALP1 inflammasome reconstituted in yeast | S. cerevisiae NALP1/ASC/caspase-1 growth, X-gal OD620, 72 h | hit rate 0.61% among 280,000 | AID 2071 | inhibition, % at 10 µM; in the data active = inhibition mostly above about 24%, no sharp cut-off; inactive = mostly below about 32%
HSF1 inh = HSF1 inhibition; NIH3T3-HGL HSE-luciferase, MG132-induced, luminescence 8 h; active compounds read low; activity change, negative = inhibition, % at 7.5 µM (by protocol); hit rate 0.77% among 300,000; AID 2098;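 active = more than half of replicate wells show activity change below -50%, luminescence cut by over half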;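 also: luciferase reports HSF-1 transcriptional activity via heat shock element; 0% = median of DMSO wells and -100% = zero luminescence signal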
* marks the source's active call; other numbers are inactive results; · = no result given.

SMILES	Hsp70 activator	HSP90 inh	p-CIP stab down	HSF1 activator	NALP1 yeast inh	HSF1 inh
Cc1cc(C)c(NS(=O)(=O)c2cccc3cccnc23)c(C)c1	0	3	-6	25	10	4
COc1cc(/C=N\NC(=O)OC(C)(C)C)ccc1OC(=O)c1ccco1	0	1	-6	-3	23	3
CCC(=O)Nc1ccc2c(c1)ncn2-c1ccc(C)cc1	0	-4	7	53*	4	26
CN(NC(=O)NN(C)C(=O)c1ccccc1)C(=O)c1ccccc1	·	·	·	4	·	4
c1ccc(-n2cc(CN3CCCC3)c(-c3ccc4c(c3)OCO4)n2)cc1	0	2	6	55*	2	37
Cc1ccc(NS(=O)(=O)Cc2ccccc2)cc1Cl	·	2	-4	25	-3	7
O=C(Nc1ccc(N2CCCCC2)cc1)c1ccc([N+](=O)[O-])o1	·	5	-7	91*	2	67
C=CCNC(=S)N/N=C/c1ccc(-c2ccc(Br)cc2)o1	0	1	9	78*	4	41
O=C(O)CCc1nc(-c2cccs2)no1	0	2	-18	-1	3	1
COc1ccccc1-n1c(SCC(=O)Nc2cccc(C(=O)O)c2)nnc1-c1ccccc1C	·	-4	-10	9	2	4
CCn1c(-c2ccccc2)c(C(=O)CCl)c2ccccc21	0	-2	9	98*	26	60
Nc1nc(NCCOCCO)nc(NC2CCCCC2)c1[N+](=O)[O-]	·	5	-3	34	13	1
Oc1ccccc1OCc1nc2ccccc2s1	0	3	-5	74*	15	33
CC(C)=C1C2CCC1C1C(=O)N(c3ccc(C)c(C)c3)C(=O)C21 (stereo not drawn)	0	7	-4	-78	38	-71*
CC1CCc2nc(NC(=O)Cc3cccs3)sc2C1 (stereo not drawn)	1	-4	2	35	20	9
CCN(CC(=O)NCc1cccs1)C(=O)c1cc(S(=O)(=O)N2CCCCC2)ccc1Cl	·	·	·	5	·	7
O=S(=O)(Nc1cc2nc3ccccc3nc2n1Cc1ccccc1)c1ccc(Cl)cc1	1	7	-8	114*	19	78
Cc1cccc(NC(=O)Nc2cc(C)cc(C)n2)c1	0	1	7	53*	11	19
CCN(c1ccc(OC)cc1)c1ncnc2nc[nH]c12	0	-1	-3	-72	15	-64*
Fc1ccc(NC(=S)Nc2cc(Cl)ccc2Cl)cc1	0	1	-3	77*	15	43
COc1ccccc1-c1cc(C(F)(F)F)nc(S(=O)(=O)CCCC(=O)Nc2cc(C)on2)n1	0	-1	0	19	-2	16
CC1(C)OC(=O)C=C(CC2NS(=O)(=O)OC3CCCCC23)O1 (stereo not drawn)	·	-4	-2	8	16	-1
COc1ccccc1OCCCCCc1c(C)n[nH]c1C	0	-1	-13	-8	14	-1
O=C(COC(=O)CC12CC3CC(CC(C3)C1)C2)Nc1cccnc1Cl	0	4	-4	36	8	-5
O=c1/c(=C/c2ccccc2)sc2nnc(-c3cccs3)n12	·	0	-4	64*	15	27
SMILES	Hsp70 activator	HSP90 inh	p-CIP stab down	HSF1 activator	NALP1 yeast inh	HSF1 inh
Cc1oc(=O)c(NC(=O)c2cccc(Cl)c2)cc1C(=O)c1ccccc1	0	-3	10	123*	5	74
OCCNCc1c(OCc2ccc(Cl)cc2)ccc2ccccc12	·	4	-18	62*	24	26
CCCCOc1ccc(CSc2ncn[nH]2)cc1	0	1	-4	86*	3	31
COc1ccc(NC(=O)c2ccc(-c3csc(C)n3)cc2)cc1	·	1	-8	30	25	8
N#Cc1cccn1-c1nccs1	0	2	4	-89	-3	-86*
CCN(CC)c1nc(C(F)(F)F)nc2c1nnn2Cc1ccccc1	·	4	-4	-1	16	1
COn1c(-c2ccccc2)nc2ccc(Cl)cc21	0	-2	-10	66*	2	32
CC(C)N1CCc2c(sc(NC(=O)CCS(=O)(=O)c3ccccc3)c2C#N)C1	·	-2	-5	-13	23	-10
Cc1cc(/C=C(/C#N)c2cccc(Cl)c2)c(C)n1C	0	1	-4	67*	8	32
O=C(c1ccc2c(=O)n(Cc3ccc4c(c3)OCO4)c(=S)[nH]c2c1)N1CCCCC1	0	0	-28	-19	15	-4
CCN(Cc1ccccc1)C(=O)CS(=O)(=O)c1ccccc1	0	0	-6	-3	23	-1
c1ccc(-c2nc3nc4ccccc4nc3n2Cc2ccco2)cc1	0	3	-4	-3	25	8
Nc1nc(CCl)nc(Nc2ccc3ccccc3c2)n1	·	1	-7	111*	-3	80
CCc1ccccc1NC(=O)c1ccc(NS(C)(=O)=O)cc1	0	-3	-1	-64	7	-56*
Cc1cccc(C)c1Nc1nnc(SCc2cc([N+](=O)[O-])cc3c2OCOC3)s1	0	-8	-28	99*	-9	58
Cc1cc(C)cc(N2C(=O)CC(Sc3nnnn3-c3ccccc3)C2=O)c1 (stereo not drawn)	0	-4	-21	4	43*	15
CCOC(=O)Cn1c(CCC(=O)O)ccc1-c1ccc(F)cc1	0	-2	-5	-82	0	-77*
COC(=O)c1ccc(CSc2ncnc3c2oc2ccccc23)o1	0	-2	-7	113*	7	96
COc1ccc(/C=C2\CN(Cc3ccccc3)C/C(=C\c3ccc(OC)c(O)c3)C2=O)cc1O	·	18*	-12	91*	6	84
CCOC(=O)c1nnc(-c2cccs2)nc1NC(C)C	0	3	0	14	24*	3
COc1ccc(C(=O)CSc2nnc(-c3cnccn3)n2Cc2ccco2)cc1	0	2	-12	-5	3	-5

Bioassay records from PubChem BioAssay.
